# From PubChem
# An excerpt weighted towards active compounds, which were near 4.6% of everything screened.
# hcDAF-12 act: activates DAF-12 receptor from parasite H. contortus | HEK293 hcDAF-12 lit1-tk-luc reporter, luminescence; 0% DMSO, 100% Δ7-dafachronic acid | activation, % at 6.8 µM | hit rate 1.4% among 370,000;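 active = activation above the mean of all tested compounds plus 3 SD, cut at about 5.5% in these data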;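 note: 100% = response to 3 µM Δ7-dafachronic acid high control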
# ssDAF-12 act: S. stercoralis DAF-12 activation, primary screen; activation, % at 6.8 µM; HEK293 ssDAF-12/GRIP1 lit1-tk-luc reporter, luminescence; % of 3 µM dafachronic acid response; hit rate 1% among 370,000; AID 652126;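 active = activation above the mean over all tested compounds plus 3 SD, cut at about 0.9% in these data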;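 note: 0% = DMSO-only wells and 100% = 3 µM delta7-dafachronic acid wells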
# DAX1 inh-1: inhibitors of DAX1 repression of SF-1 activated StAR promoter; HEK293T StAR-luciferase reporter, SF-1/DAX-1 repression relief; AID 652010; inhibition, % at 6.8 µM; hit rate 1.1% among 370,000;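 active = inhibition above the mean over all tested compounds plus 3 SD, cut at about 3.6% in these data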;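 note: 0% = DAX-1 cells with DMSO and 100% = cells lacking DAX-1 with DMSO; higher inhibition means more luminescence from relief of DAX-1 repression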
# Wee1 stabilizer: blocks degradation of human Wee1 kinase; HeLa Luc-Wee1K328M stability, luciferase luminescence; 100% = proteasome inhibitor MG132 effect; reporter increase, % at 5 µM; hit rate 1.2% among 220,000; AID 1321;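 active = activation above the mean of all tested compounds plus 3 SD, set per screening run, cut at about 8.8% in these data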;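 note: cells exposed to compound for 20 h before luminescence read; 0% = DMSO alone and 100% = MG132 at 30 µM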
# Target sequence (P30291 whole entry K328M): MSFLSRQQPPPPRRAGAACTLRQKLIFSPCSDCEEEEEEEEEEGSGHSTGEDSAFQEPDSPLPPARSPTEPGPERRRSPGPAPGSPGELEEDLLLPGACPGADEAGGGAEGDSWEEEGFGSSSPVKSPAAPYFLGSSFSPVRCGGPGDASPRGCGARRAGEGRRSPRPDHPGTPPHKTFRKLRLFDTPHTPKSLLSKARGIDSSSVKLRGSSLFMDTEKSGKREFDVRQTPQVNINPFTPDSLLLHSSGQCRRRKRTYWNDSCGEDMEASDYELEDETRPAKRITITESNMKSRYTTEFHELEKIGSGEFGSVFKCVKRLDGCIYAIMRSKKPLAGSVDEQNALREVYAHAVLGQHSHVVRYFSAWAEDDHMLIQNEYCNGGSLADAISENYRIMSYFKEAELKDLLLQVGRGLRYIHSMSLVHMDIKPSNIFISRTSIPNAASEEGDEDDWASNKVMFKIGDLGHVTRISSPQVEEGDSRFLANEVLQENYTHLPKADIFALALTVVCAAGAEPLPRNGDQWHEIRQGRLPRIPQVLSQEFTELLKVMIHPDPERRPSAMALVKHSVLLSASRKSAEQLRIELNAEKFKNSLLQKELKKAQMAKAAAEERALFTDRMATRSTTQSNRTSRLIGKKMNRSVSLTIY
# DAX1 inh-2: inhibits human nuclear receptor DAX1; HEK293 Gal4-DAX1 luciferase reporter, luminescence; inhibition, % at 6.75 µM; hit rate 0.99% among 340,000;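 active = inhibition above the mean over all tested compounds plus 3 SD, cut at about 4.2% in these data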;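 note: 0% = DAX1-transfected cells with DMSO and 100% = empty-vector control cells with DMSO; inhibition shows as a rise in luminescence from relieved DAX1 repression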
# hgDAF-12 ag: hgDAF-12 agonism, primary luciferase screen; HEK293 GAL4-hgDAF12 UAS-luciferase reporter, agonist luminescence; normalized to butyrate control; activation, % at 6.8 µM; hit rate 1.8% among 370,000;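 active = activation above a cutoff set at the mean of all screened compounds plus 3 SD, cut at about 10% in these data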;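 note: 0% = DMSO wells and 100% = sodium butyrate wells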
# Wee1 stab conf: human Wee1 degradation inhibition, confirmation. activation, % at 5 µM. shares compounds with Wee1 stabilizer. hit rate 4% among 1,100. AID 1410. HeLa Luc-Wee1K328M degradation, luminescence; vehicle 0%, proteasome-blocked wells 100%; in the data active = activation above about 8.9%
# DAX1 inh confirm: NR0B1 (human) inhibition, confirmation; HEK293T StAR-promoter luciferase reporter, SF-1/DAX-1 repression; shares compounds with DAX1 inh-1; inhibition, % at 6.8 µM; hit rate 87% among 2,400; AID 652134;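 active = inhibition above the average of every tested compound plus 3 SD, cut at about 3.8% in these data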;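 note: 0% = DAX-1 cells with DMSO and 100% = no DAX-1 control cells with DMSO; active compounds raise luminescence by relieving repression of the StAR reporter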
# SF1 mutant ctr: counter-screen for DAX1 inhibitors: nonselective inhibitors with SF-1 AF2 mutant; shares compounds with DAX1 inh-1; AID 652136; HEK293 StAR-luciferase, luminescence; hit rate 78% among 2,400; inhibition, % at 6.8 µM;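 active = inhibition above the mean of all tested compounds plus 3 SD, cut at about 3% in these data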;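 note: 0% = DAX-1 transfected cells with DMSO and 100% = cells without DAX-1 with DMSO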
# * = called active by the depositor; / = not tested or not shown; ! = a repeat was not active.
SMILES,hcDAF-12 act,ssDAF-12 act,DAX1 inh-1,Wee1 stabilizer,DAX1 inh-2,hgDAF-12 ag,others
COc1ccc(C2SCC(=O)Nc3c2c(C)nn3C2CCOC(C)(C)C2)cc1 (stereo unspecified),-1,-1,0,0,2,-3,
CC1(C)C2([N+](=O)[O-])CN3CC1([N+](=O)[O-])CN(C2)C3c1cccnc1 (stereo unspecified),0,-1,0,14*,2,0,Wee1 stab conf=0
COC(=O)C1=C(c2cccc(OC)c2OC)C[C@@H]2CC[C@H]1N2C(=O)NCCCOC(C)C,-1,-1,0,/,1,-3,
Cc1ccc(-n2c(O)c(C=NCc3ccccn3)c(=O)[nH]c2=S)cc1,0,-1,0,2,5.1*,3,
CCOC(=O)[C@]12Cc3ccccc3[C@H]1N(CCC(=O)OC)C(=O)c1cc(OC)ccc12,2,-1,7.2*,/,/,-1,DAX1 inh confirm=4.1*;SF1 mutant ctr=9.3*
O=[N+]([O-])c1ccc(CNCCc2ccccc2)cc1,0,-2,0,/,-1,0,
CCC(C)C1NC(=O)C(C(C)=O)=C1O (stereo unspecified),-1,-1,1,/,0,-5,
CC(c1ccccc1)n1cc(C(=O)NC2CCCC2)nn1 (stereo unspecified),-1,-1,-1,/,/,0,
CC1=NCCc2c1[nH]c1ccccc21,6.3*,1.0*,0,-1,0,-1,
O=C(Nc1cccc(Cl)c1)c1c(O)c2c(n(Cc3ccccc3)c1=O)CCCC2,/,/,/,-1,/,/,
CC1=NN(c2ccccc2)C(=O)/C1=C/c1c(O)[nH]c(=S)[nH]c1=O,1,-1,0,1,2,-1,
O=C(c1ccc(Cl)cc1)C1CCCN(Cc2ccc3ncccc3c2)C1 (stereo unspecified),-1,-2,-2,-3,-2,-2,
c1ccc2oc(-c3ccc4c(c3)CNCc3cnnn3-4)cc2c1,0,0,5.0*,/,/,9,DAX1 inh confirm=7.0*;SF1 mutant ctr=4.6*
CC(C)C(NC(=O)C(C(C)C)N(C)C)C(=O)N(C)C(C(=O)N1CCCC1C(=O)N1CCCC1C(=O)NCc1ccccc1)C(C)C (stereo unspecified),0,0,5.4*,/,1,-7,DAX1 inh confirm=21*;SF1 mutant ctr=-7
O=C1Nc2ccccc2/C1=C/c1cnc[nH]1,-1,0,-2,2,-2,-5,
CN1CCN(C(=O)COc2ccc3ccccc3c2)CC1,1,0,0,/,0,3,
COC1CCC(OC2CC(C3(C)CCC4(CC(O)C(C)C(C(C)/C=C(\C)C(=O)C(C)CC(C)C(=O)O)O4)O3)OC3(OC(C4OC(O)(CO)C(C)CC4C)CC3C)C2C)OC1C (stereo unspecified),-1,-1,9.6*,/,0,-3,DAX1 inh confirm=-9;SF1 mutant ctr=-12
CC(Cc1ccccc1)NC(=O)NC(C)Cc1ccccc1 (stereo unspecified),2,0,2,-1,1,13*,
COc1cc2c3cc1Oc1cc(ccc1O)C[C@@H]1c4c(cc(OC)c(O)c4Oc4ccc(cc4)C[C@H]3N(C)CC2)CCN1C,2,0,4.5*,-1,1,-3,
O=c1[nH]cnc2nc(-c3ccc(N(CCCl)CCCl)cc3)[nH]c12,2,-1,5.5*,/,1,8,DAX1 inh confirm=11*;SF1 mutant ctr=0
CCN1C[C@]2(C)CC[C@H](OC)[C@]34C2[C@H](OC(C)=O)[C@@]2(OCO[C@@]25C[C@H](OC)[C@H]2C[C@]3(O)C5[C@H]2OC)[C@@H]14,0,-1,0,/,0,1,
